# Assay results taken from PubChem BioAssay AID624116 (National Center for Advancing Translational Sciences (NCATS), 2012).
# Results filed as inconclusive are left out. Where a call stands in place of a potency, no number is given. The source made the active and inactive calls. Calls come from the whole dose curve; as a rule, active = well fitted activation curve with a large enough effect; inconclusive = small, poorly fitted or top-dose-only effect; inactive = no such curve, though single readings can be large or run the other way.
# Assay: qHTS Assay for Rab9 Promoter Activators: Hit Validation Using Renilla Luciferase Read-Out for Rab9
# Conditions: Huh7 Rab9 promoter Renilla luciferase reporter, 24 h; series mostly up to 76.9 µM
# Outline: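 Luciferase reporter read-out: promoter activation measured by luminescence after 10 min with detection reagent at room temperature. Cells were Huh7 with a stable promoter-luciferase construct, treated 24 h at 37 deg C.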
# Potency is the fitted concentration of half-maximal effect.
row,Compound,Potency
1,COCCSc1ncnc2c1oc1nc3c(cc12)COC(C)(C)C3,inactive
2,COC(=O)Nc1nc2ccc(Br)cc2s1,inactive
3,Cc1ccc(C(=O)c2cncc(Br)c2)cc1,inactive
4,O=C(NCCc1c[nH]c2ccccc12)C(=O)NCC(c1ccco1)N1CCN(c2ccccc2F)CC1 (configuration not stated),inactive
5,CC(C)C(NC(=O)c1ccc([N+](=O)[O-])cc1Cl)C(=O)N1CCCC1 (configuration not stated),inactive
6,CC(=O)NC(=S)Nc1ccc2oc(-c3cc(F)c(F)cc3Cl)nc2c1,inactive
7,COc1ccc(NC(=O)Nc2ccc(Cc3ccncc3)cc2)cc1OC,inactive
8,Cc1c(C(O)CN2CCN(Cc3ccc4c(c3)OCO4)CC2)c2ccccc2n1C (configuration not stated),inactive
9,Cc1cc(C)c2c(N)c(C(=O)Nc3ccc([N+](=O)[O-])cc3)sc2n1,inactive
10,CCOC(=O)c1cc2sccc2n1CC(=O)N1CCCc2ccccc21,inactive
11,Cc1ccc(NC(=O)c2c(O)c3ccccc3n(C)c2=O)nc1,inactive
12,COc1ccc2oc(=O)c(C(=O)NC(C)c3ccccc3)cc2c1 (configuration not stated),inactive
13,Cn1c(SCc2ccccc2)nnc1-c1cnccn1,inactive
14,CC1CCCN(S(=O)(=O)c2ccc(C(=O)Nc3nnc(-c4ccncc4)o3)cc2)C1 (configuration not stated),inactive
15,O=C(CSc1nnc(Cc2cc(=O)[nH]c(=O)[nH]2)n1-c1ccc(Cl)cc1)NC1CCCC1,inactive
16,COc1ccc(C(=O)OCC(=O)N2CCCC2=O)c(OC)c1,inactive
17,CC1(C)CC(=O)c2c(O)c(-c3ccccc3)c(=O)n(-c3ccccc3)c2C1,inactive
18,COc1cccc(NC(=O)CN2C(=O)CSc3ccc(S(=O)(=O)N4CCC(C)CC4)cc32)c1,inactive
19,CC(C)CC(=O)N1CCN(c2ccc(NC(=O)c3ccco3)cc2)CC1,inactive

row,Compound,Potency
1,COc1cccc(C(C(=O)NC2CCCC2)N(CCC(C)C)C(=O)CCC(=O)Nc2cc(C)on2)c1 (configuration not stated),inactive
2,Cc1ccc(C(=O)Nc2ccc(N3CCN(C)CC3)nc2)cc1,inactive
3,Nc1ccccc1C(=O)N/N=C1/C2CN3CCN(C2)CC1(Cc1ccccc1)C3,inactive
4,CCN(CC(=O)N(CC(C)C)c1c(N)n(CC(C)C)c(=O)[nH]c1=O)Cc1nc2ccccc2c(=O)[nH]1,inactive
5,Cc1ccc2c(c1)sc1nc(=O)n(-c3ccccc3)c(=O)n12,inactive
6,CCOC(=O)c1ccccc1NC(=O)CSc1nnc(Cc2cccn2C)n1-c1ccc(F)cc1,36.8 µM (active)
7,CCCCn1c(CCNC(=O)c2cccs2)nc2ccccc21,inactive
8,O=C(Nc1ccc(-c2nc3cccnc3s2)cc1)c1ccc(Cl)nc1,inactive
9,CCCCc1cc(=O)oc2cc(OCC(=O)N3CCOCC3)ccc12,inactive
10,Cc1ccc(NC(=O)NC(=O)c2ccccc2)cc1F,inactive
11,CCN(Cc1nc2cc(Cl)ccc2c(=O)[nH]1)C(=O)C1CC(=O)N(c2cccc3ccccc23)C1 (configuration not stated),inactive
12,Cc1ccc(N(O)C(=O)NCCCCNC(=O)N(O)c2ccc(C)cc2)cc1,inactive
13,CCOC(=O)C1(Cc2cccc(Cl)c2)CCCN(C(=O)CCSC)C1 (configuration not stated),inactive
14,Cc1ccc2nc(NC(=O)CCn3cccc3)sc2c1,inactive
15,CC1=C(C(=O)OC2CCCC(C)C2)C(c2ccccc2)NC(=O)N1 (configuration not stated),inactive
16,Cc1ccccc1NC(=O)CSc1ccc(-c2cccnc2)nn1,inactive
17,CC(Sc1nnc(C(F)(F)F)n1C)C(=O)Nc1ccc(S(N)(=O)=O)cc1 (configuration not stated),inactive
18,O=C(CCCn1c(=O)oc2ccccc21)N1CCN(c2ccccn2)CC1,inactive
